# Measurements from PubChem BioAssay (NCI).
# Values joined by “and” are separate entries in the source; they are usually repeats but may differ in a detail not shown here. Identical values can stand only once. Compounds without any hit were thinned out: in the full panel of roughly 83,000, 20% have a hit.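 Percent growth is the endpoint: 0 to 100 indicates growth inhibition (40 means 60% inhibition), 0 means no net growth, and negative values indicate cell death.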 A number with no mark means an inactive call. Active and inactive are the calls of the source. The calls were made as follows: active = growth percent below 10; inactive = the rest.
# Legend:
# Assay in all cases: NCI-60 one-dose screen, 48 h (100 = growth as untreated, 0 = no growth, -100 = all killed)
# Conditions in all cases: 10 µM unless noted
# DU-145 prostate = tested on: DU-145 prostate
# K-562 leukemia = tested on: K-562 leukemia
# MALME-3M melanoma = tested on: MALME-3M melanoma
# MDA-MB-231 breast = tested on: MDA-MB-231 breast
# RXF 393 renal = tested on: RXF 393 renal
# SF-268 CNS = tested on: SF-268 CNS
# SF-295 CNS = tested on: SF-295 CNS
# SF-539 CNS = tested on: SF-539 CNS
# UACC-257 melanoma = tested on: UACC-257 melanoma
# M14 melanoma = tested on: M14 melanoma
# HCT-15 colon = tested on: HCT-15 colon
# HT29 colon = tested on: HT29 colon
# SNB-75 CNS = tested on: SNB-75 CNS
# SNB-19 CNS = tested on: SNB-19 CNS
# U251 CNS = tested on: U251 CNS
# PC-3 prostate = tested on: PC-3 prostate
# SK-MEL-5 melanoma = tested on: SK-MEL-5 melanoma
# UACC-62 melanoma = tested on: UACC-62 melanoma
# LOX IMVI melanoma = tested on: LOX IMVI melanoma
# SK-MEL-28 melanoma = tested on: SK-MEL-28 melanoma
SMILES,growth (DU-145 prostate),growth (K-562 leukemia),growth (MALME-3M melanoma),growth (MDA-MB-231 breast),growth (RXF 393 renal),growth (SF-268 CNS),growth (SF-295 CNS),growth (SF-539 CNS),growth (UACC-257 melanoma),growth (M14 melanoma),growth (HCT-15 colon),growth (HT29 colon),growth (SNB-75 CNS),growth (SNB-19 CNS),growth (U251 CNS),growth (PC-3 prostate),growth (SK-MEL-5 melanoma),growth (UACC-62 melanoma),growth (LOX IMVI melanoma),growth (SK-MEL-28 melanoma)
Cc1cc(NC(=O)NCCCOc2ccc(N3C(N)=NC(N)=NC3(C)C)cc2Cl)ccc1S(=O)(=O)F,33.6%,25.1%,55.6%,71.7%,48.6%,32.7%,30.4%,17.5%,25.9%,41%,90.2%,4.91% (active),53.1%,27.7%,15.8%,11.9%,22.6%,25.2%,14.4%,48.9%
CC(C)c1cccc(C(C)C)c1O,109% and 116%,92.8% and 104%,95.7% and 91.8%,114% and 107%,109%,110% and 97.7%,101% and 103%,115% and 97.4%,100%,109% and 111%,99.1% and 107%,99.4% and 102%,109% and 81.4%,123% and 94%,97.2% and 99.7%,99.7% and 93.8%,,118% and 92.1%,96.9% and 105%,115% and 104%
O=P(O)(Nc1ccccc1)Nc1ccccc1,97%,51.9%,94.3%,109%,93.9%,102%,96.1%,91.6%,89.3%,88.4%,119%,94.3%,81.9%,95.3%,99.3%,91.5%,94.4%,,92.7%,148%
Cc1cc(C(C)(C)C)ccc1O,104%,103%,104%,118%,102%,97.3%,110%,111%,100%,102%,109%,106%,102%,111%,94.2%,93.6%,,109%,94.9%,
Cc1ccc(S(=O)(=O)n2cc([C@@]3(O)C[C@H](CSC#N)OC3=O)c3ccccc32)cc1,43.9%,48.5%,61.7%,55.3%,50.9%,72.4%,94.8%,51.2%,96.1%,66.2%,70%,54.3%,67.8%,97.5%,40.9%,78.5%,66.6%,76.3%,49.4%,96.2%
O=[P+](O)c1cccnc1,114%,99.1%,106%,107%,114%,98.2%,103%,105%,104%,106%,106%,93.7%,94.3%,106%,99.6%,96.7%,,103%,98.1%,106%
O=C1NC(=O)C(=Cc2ccccc2)C(=O)N1,103% and 111%,86.2% and 112%,96.1% and 109%,96.4% and 110%,98.5% and 116%,92.9% and 104%,107% and 102%,133% and 101%,98.6%,103% and 106%,98.6% and 106%,105% and 99%,105% and 96.5%,106%,97.4% and 92.2%,81% and 96.2%,109% and 100%,,94% and 97.1%,
CSc1cc(/C=C(\C)[C@@H]2C[C@@H]3O[C@]3(C)CCC[C@H](C)[C@H](O)[C@@H](C)C(=O)C(C)(C)[C@@H](O)CC(=O)O2)n(CCNC(=O)OC(C)(C)C)n1,58%,36.4%,78.7%,63.8%,63.6%,70.6%,73.5%,54%,91.9%,56.7%,37.1%,28.2%,43.9%,70.4%,67.2%,39%,38.4%,,51.1%,79%
Cc1ccc(NC2=N[C@]34CC(=O)CC[C@]3(C)[C@H]3CC[C@]5(C)C(=O)CC[C@H]5[C@@H]3C[C@@H]4S2)c(C)c1,25.9%,5.33% (active),27.3%,26.6%,28.8%,46.9%,63.8%,8.46% (active),65.6%,37.9%,0.807% (active),3.81% (active),35.1%,44%,18.4%,15.8%,51.4%,39%,-16.6% (active),50.8%
Cc1cc(Br)c([N+](=O)[O-])cc1[N+](=O)[O-],89.4%,75%,128%,97.8%,103%,97.2%,114%,97.9%,98.7%,96.2%,76.1%,103%,108%,103%,103%,91.4%,,102%,19.7%,116%
CN(C)c1ccc(C=C2C(=O)NC(=O)NC2=O)cc1,102%,109%,96.4%,88.2%,94%,93.5%,95.5%,96.7%,-19.7% (active),86.5%,102%,113%,92%,99.6%,97%,105%,,94.5%,85.8%,92.5%
Oc1ccccc1C=NCCN=Cc1ccccc1O.[Fe],104%,85.3%,69.7%,34.9%,98.8%,97.4%,85%,88.8%,46.9%,93.9%,101%,72.4%,77.2%,87.1%,26.4%,79.2%,66.5%,,-80.2% (active),117%
S=P(SP(=S)(c1ccccc1)c1ccccc1)(c1ccccc1)c1ccccc1,106%,97%,96.5%,94.1%,97.1%,95.8%,92.5%,103%,104%,101%,97%,101%,91.2%,103%,101%,93.5%,,88.7%,98.5%,111%
COc1ccc(CN)cc1OC,111% and 106%,131%,96.8%,109% and 107%,126%,108% and 98.9%,104%,105% and 99.3%,106% and 101%,110% and 98.7%,103% and 100%,107%,113% and 93.3%,104% and 103%,112% and 97.6%,106% and 93.5%,,,98.2% and 94.2%,110% and 116%
